The text below walks through data of PubChem BioAssay (NCATS).

Inconclusive results are not listed. Calls of active or inactive are those of the source. Calls come from the whole dose curve; as a rule, active = well fitted inhibition curve with a large enough effect; inconclusive = small, poorly fitted or top-dose-only effect; inactive = flat fitted curve, though single readings scatter.

The assay has as its system CP194. The experiment in a line: qHTS profiling for inhibitors of Plasmodium falciparum proliferation (AID 504749).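 Note: 0% = DMSO vehicle and full inhibition = artemisinin control; nearly all actives have a fitted effect of over 60% in size.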 Particulars: P. falciparum in erythrocytes, SYBR Green DNA, 72 h; series mostly up to 28.7 µM; activity, negative = inhibition: at the top concentration. In a few lines:
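SYBR Green fluorescence (ex 485 nm, em 535 nm) reports parasite DNA after 72 h compound exposure of infected red cells at 0.3% parasitemia, 2.5% hematocrit; signal normalized to 0.29 uM artemisinin and vehicle wells.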
`CNc1c2c(nn1C)CCCC2`: the “activity, negative = inhibition” value was 7.91% (inactive).

As to `NC(=O)CC[C@@H](N)C(=O)O`, the “activity, negative = inhibition” value was 8.27% (inactive).

On to `Cc1c(C(=O)NCCO)[n+](=O)c2ccccc2n1[O-]`, for which the “activity, negative = inhibition” value is -5.54% (inactive).

For the molecule `CCCCOC(=O)c1ccc(N)cc1`, the “activity, negative = inhibition” value is -1.79% (inactive).

For the molecule `CCCCCCCC(=O)OCC(O)CO` (stereo not given), the “activity, negative = inhibition” value was 0.426% (inactive).

On to `CCOc1cc(NC(C)=O)ccc1C(=O)OC`, for which the “activity, negative = inhibition” value was -0.181% (inactive).

In the case of `C[C@@H](N)C(=O)O`, the “activity, negative = inhibition” value was 1.68% (inactive).

For the molecule `CC(N)CCCC(C)(C)O` (stereo not given), the “activity, negative = inhibition” value was -6.99% (inactive).

On to `O=C(O)Cc1ccc(CCNS(=O)(=O)c2ccc(Cl)cc2)cc1`, for which the “activity, negative = inhibition” value is 0.552% (inactive).

On to `COC(=O)c1cccnc1`, for which the “activity, negative = inhibition” value was 0.447% (inactive).

As for `O=C(Cn1ccnc1[N+](=O)[O-])NCCO`, the “activity, negative = inhibition” value was 3.6% (inactive).

Turning to `Cc1ccc(S(=O)(=O)NC(=O)NC2CCCCC2)cc1`, the “activity, negative = inhibition” value is 8.92% (inactive).

As for `C[N+](C)(C)CC[N+]1(C)Cc2c(Cl)c(Cl)c(Cl)c(Cl)c2C1`, the “activity, negative = inhibition” value is 0.383% (inactive).

Regarding `O=C(O)CCC(=O)O`, the “activity, negative = inhibition” value was 1.37% (inactive).

Take `NC(=O)NS(=O)(=O)c1ccc(N)cc1`: the “activity, negative = inhibition” value is 2.18% (inactive).

Take `O=C(/C=C/c1ccccc1)OCc1ccccc1`: the “activity, negative = inhibition” value was -4.84% (inactive).

As to `COc1cc(C(=O)NCCCCCC(=O)O)cc(OC)c1OC`, the “activity, negative = inhibition” value is 0.233% (inactive).

As for `O[C@@H]1CO[C@H]2[C@@H]1OC[C@@H]2O`, the “activity, negative = inhibition” value was -5.15% (inactive).

In the case of `O=C(O)c1ccc(OCCCOc2ccc(C(=O)O)cc2)cc1`, the “activity, negative = inhibition” value was 2.12% (inactive).

As for `CC(=O)NS(=O)(=O)c1ccc(N)cc1`, the “activity, negative = inhibition” value was -0.873% (inactive).

For the molecule `CC(=O)Nc1ccc(C(=O)O)cc1`, the “activity, negative = inhibition” value was 4.9% (inactive).

For `CC1CCc2cc(F)cc3c(=O)c(C(=O)O)cn1c23` (stereo not given), the “activity, negative = inhibition” value is 3.41% (inactive).

In the case of `CCc1cccc(CC)c1NC(=O)CN(CC(=O)O)CC(=O)O`, the “activity, negative = inhibition” value is 0.163% [at 12.8 µM] (inactive).

With `O=c1[nH]c(=O)c2ccccc2o1`, the “activity, negative = inhibition” value was -7.63% (inactive).

`CN/C(=C\[N+](=O)[O-])NCCSCc1csc(CN(C)C)n1`: the “activity, negative = inhibition” value is -1.42% [at 12.8 µM] (inactive).
